Potency, activity change, negative = inhibition and max response data for 23 compounds are collected here from PubChem BioAssay (NCATS).

Records with an inconclusive call do not appear. Active and inactive are the calls of the source. Unless noted, calls come from the whole dose curve; as a rule, active = well fitted curve in the direction sought with a large enough effect; inconclusive = small, poorly fitted or top-dose-only effect, or another doubt; inactive = no such curve, though single readings can be large; an effect the other way counts as inactive or inconclusive.

In assay [1] the target is Cytochrome P450 3A4 (Homo sapiens) (UniProt P08684). As to the kind of experiment: qHTS Assay for Inhibitors and Substrates of Cytochrome P450 3A4 (AID 884). For activity change, negative = inhibition: % is set by controls: 0 for no effect and ±100 for the full control effect. Note: nearly all actives have a fitted effect of over 50% in size. Note: potency is the fitted concentration of half-maximal effect. The essentials: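 Luminescent readout of luciferin produced by CYP3A4 (20 nM) dealkylation of Luciferin-PPXE, 25 uM (its KM). NADPH-driven reaction ran 60 min at RT after 10 min compound preincubation; data scaled to 57 uM ketoconazole as 100% inhibition.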
On the technique in general: qHTS replaces the single test concentration by a dilution series.

Assay [2] is described as follows: Confirmation and Secondary Assay for Modulators of Hemoglobin Beta Chain Splicing at IVS2 654 locus (AID 910).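 Note: HeLa cells stably carrying EGFP split by mutant beta-globin IVS2-654 intron; per-well total GFP intensity by laser scanning cytometry after 2-day treatment; % of control where 0% means no effect.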 The essentials: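 Readout: per-well total peak green fluorescence (488 nm ex, 500–520 nm em) from objects 5–250 µm, reflecting correct splicing of an EGFP-654 reporter. Compounds were applied for 2 days at 37 °C to overnight-plated HeLa EGFP-654 cells; controls were DMSO and 500 nM IVS2-654 PNA.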

Assay [3] in a line: qHTS Assay for Lipid Storage Modulators (AID 1519; calls by dose curve; for activity change, negative = inhibition: % is set by controls: 0 for no effect and ±100 for the full control effect). As to conditions: Drosophila S3 cells, BODIPY lipid droplet/cell ratio, laser cytometry, cells loaded with oleic acid; for activity change, negative = inhibition: at 57.5 µM (top of the series). In outline: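 Cells seeded at 5,000 per well were treated with compounds over a concentration series and loaded with oleic acid (400 uM, as added). Lipid droplet fluorescence (488 nm excitation, 500-530 nm channel) was read by laser-scanning cytometry and normalized to 20 uM Triacsin C.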

In assay [4] the target is Ubiquitin carboxyl-terminal hydrolase 1 (Homo sapiens) (UniProt O94782). The experiment in a line: Inhibitors of USP1/UAF1: Pilot qHTS (AID 504865).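 Note: rhodamine fluorescence freed from ubiquitin-rhodamine substrate followed over time; top concentration of the series differs between compounds; % is set by controls: 0 for no effect and ±100 for the full control effect; nearly all actives have a fitted effect of over 35% in size.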 In outline:
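In 50mM HEPES pH 7.8 containing 0.5mM EDTA, 1mM TCEP, 0.1 mg/ml BSA and 0.01% Tween-20, 1nM USP1/UAF1 is exposed to compound for 15 min, then Ub-Rho (150nM final) is added and fluorescence is read over time.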

Assay [5] has as its target Cytochrome P450 3A4 (Homo sapiens) (UniProt P08684). The experiment in a line: qHTS Assay for Activators of Cytochrome P450 3A4 (AID 885). Note: nearly all actives have a fitted effect of over 65% in size. In outline:
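Activators are scored by enhanced luminescence from CYP3A4 conversion of luciferin-PPXE (25uM, equal to KM) to luciferin, after 60 min at RT with an NADPH-regenerating system.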

Assay [6] is described as follows: Confirmation and Secondary Assay for Modulators of Hemoglobin Beta Chain Splicing at IVS2 705 locus (AID 930).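 Note: HeLa cells stably expressing the EGFP-705 splicing reporter; GFP fluorescence per well restored by corrected splicing of the IVS2-705 intron in EGFP; % of control where 0% means no effect.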 The essentials: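 HeLa IVS2-705 EGFP reporter cells, 500/well, compound 2 d at 37C; correct splicing yields fluorescent EGFP. Control: 500 nM antisense PNA. Read-out: total peak GFP intensity.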
Setting [7] is: measured here: cell count channel max response.
The mark [8] stands for this setting: measured here: lipid channel max response.

Chain of Ubiquitin carboxyl-terminal hydrolase 1 (Homo sapiens) (O94782 whole entry, looked up): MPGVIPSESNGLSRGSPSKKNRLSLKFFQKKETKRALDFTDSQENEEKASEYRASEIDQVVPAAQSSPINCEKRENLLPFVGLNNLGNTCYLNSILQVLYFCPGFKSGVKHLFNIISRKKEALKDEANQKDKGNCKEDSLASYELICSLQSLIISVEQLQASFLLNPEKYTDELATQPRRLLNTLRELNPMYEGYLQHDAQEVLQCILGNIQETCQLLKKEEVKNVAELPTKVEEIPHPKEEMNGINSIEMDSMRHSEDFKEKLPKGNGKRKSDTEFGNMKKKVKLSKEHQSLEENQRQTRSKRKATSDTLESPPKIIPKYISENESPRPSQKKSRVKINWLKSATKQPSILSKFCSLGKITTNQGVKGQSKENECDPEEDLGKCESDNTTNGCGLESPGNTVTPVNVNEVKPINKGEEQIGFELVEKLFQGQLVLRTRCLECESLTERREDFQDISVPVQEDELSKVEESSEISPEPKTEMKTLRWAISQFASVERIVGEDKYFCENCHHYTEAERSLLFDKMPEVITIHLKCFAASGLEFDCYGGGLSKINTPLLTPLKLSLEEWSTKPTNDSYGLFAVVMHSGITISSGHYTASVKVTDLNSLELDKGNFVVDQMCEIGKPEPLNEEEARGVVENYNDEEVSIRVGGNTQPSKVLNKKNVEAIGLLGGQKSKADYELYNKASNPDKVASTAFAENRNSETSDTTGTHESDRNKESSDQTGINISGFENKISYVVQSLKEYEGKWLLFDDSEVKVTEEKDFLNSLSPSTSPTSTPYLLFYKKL
Chain of Cytochrome P450 3A4 (Homo sapiens) (P08684 whole entry, looked up): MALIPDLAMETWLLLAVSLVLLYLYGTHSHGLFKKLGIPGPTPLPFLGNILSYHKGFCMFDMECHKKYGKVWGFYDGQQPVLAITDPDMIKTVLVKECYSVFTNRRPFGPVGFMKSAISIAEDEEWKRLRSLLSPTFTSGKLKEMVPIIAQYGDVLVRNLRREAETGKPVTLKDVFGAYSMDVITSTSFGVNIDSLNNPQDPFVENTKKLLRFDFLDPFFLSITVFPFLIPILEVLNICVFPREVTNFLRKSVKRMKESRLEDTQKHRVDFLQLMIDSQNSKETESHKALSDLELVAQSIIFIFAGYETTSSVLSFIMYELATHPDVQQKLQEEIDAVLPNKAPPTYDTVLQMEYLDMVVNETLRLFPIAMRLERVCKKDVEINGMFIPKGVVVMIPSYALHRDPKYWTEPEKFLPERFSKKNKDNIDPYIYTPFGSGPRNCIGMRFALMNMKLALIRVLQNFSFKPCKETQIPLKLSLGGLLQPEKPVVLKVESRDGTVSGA

As to `CCCCCCCCCCCCC(C(=O)O)C(C)C(=O)O` (stereo not given), the Potency entry in assay [1], in assay [2] and in assay [4] was “inactive” in each case. Further, the activity change, negative = inhibition in assay [3] is 4.67% (inactive). The max response came out at 6.54% in assay [3] (setting [7]) and 14% in assay [3] (setting [8]).

`COc1cccc2c1CCC1CC(=O)CC[C@@]21C` (stereo not given in full): the Potency in assay [1] was 15.8 µM (active). Moreover, the Potency result in assay [5], in assay [2], in assay [6] and in assay [4] was “inactive” throughout. For the same compound, the activity change, negative = inhibition in assay [3] is 4.57% (inactive). For the same compound, the results for the max response in assay [3] (setting [7]) and in assay [3] (setting [8]) were -12.9% and -5.49%, respectively.

In the case of `COC(=O)CC1C(C)(C)C(O)C2CC3=C4C=C(OC)OC(c5ccoc5)[C@]4(C)CCC3[C@@]1(C)C2=O` (stereo not given in full), in assay [1], the Potency is 10 µM (active). The Potency result in assay [5], in assay [2], in assay [6] and in assay [4] was “inactive” in each case. Also, the activity change, negative = inhibition in assay [3] is -1.2% (inactive). Moreover, the max response in assay [3] (setting [7]) turned out to be 2.63%; in assay [3] (setting [8]), 3.16%.

`Cc1cc(O)cc(O)c1C(=O)O`: in assay [1], the Potency was 25.1 µM (active). Further, the Potency entry in assay [5], in assay [2], in assay [6] and in assay [4] was “inactive” in each case. For the same compound, in assay [3], the activity change, negative = inhibition is 4.63% (inactive). Moreover, the max response in assay [3] (setting [7]) worked out at 10.6%; in assay [3] (setting [8]), 18.2%.

On to `C/C=C(\C)C(=O)OC1[C@@H]2C=C3C4CC(=O)OC(c5ccoc5)[C@]4(C)CCC3[C@@](C)(C2=O)C(C(O)C(=O)OC)C1(C)C` (stereo not given in full), for which the Potency in assay [1] is 12.6 µM (active). Moreover, the Potency result in assay [5], in assay [2], in assay [6] and in assay [4] was “inactive” in each case. In addition, the activity change, negative = inhibition in assay [3] is -1.19% (inactive). Also, the max response in assay [3] (setting [7]) was found to be 8.66%; in assay [3] (setting [8]), 12.5%.

In the case of `NC(=O)NCC(N)C(=O)O` (stereo not given), the Potency entry in assay [1], in assay [2] and in assay [4] was “inactive” each time. Further, the activity change, negative = inhibition in assay [3] was 2.49% (inactive). Besides, the max response in assay [3] (setting [7]) was 3.72%; in assay [3] (setting [8]), 6.05%.

Take `CC(=O)OC1C[C@@]2(C)C(c3ccoc3)OC(=O)C3O[C@@]32[C@]2(C)C(OC(C)=O)CC3C(C)(C)C(OC(C)=O)CC(OC(C)=O)[C@@]3(C)C12` (stereo not given in full): the Potency in assay [1] was 5.01 µM (active). The Potency result in assay [5], in assay [2], in assay [6] and in assay [4] was “inactive” in each case. Besides, the activity change, negative = inhibition in assay [3] was -11.3% (inactive). Also, the max response in assay [3] (setting [7]) was -1.68%; in assay [3] (setting [8]), -11%.

Consider `Nc1nc2c(nc(Sc3ccc(Cl)cc3)n2C2OC(CO)C(O)C2O)c(=O)[nH]1` (stereo not given), for which the Potency in assay [1] was 15.8 µM (active). The Potency entry in assay [5], in assay [2], in assay [6] and in assay [4] was “inactive” throughout. Also, in assay [3], the activity change, negative = inhibition was 5.03% (inactive). Moreover, the figures for the max response in assay [3] (setting [7]) and in assay [3] (setting [8]) were 14.6% and 19.6%, respectively.

Regarding `CC(=O)OC1CC[C@@]2(C)C(CC[C@@]3(C)C2CC=C2C4CC(C)(C)CC[C@]4(C(=O)O)CC[C@@]23C)C1(C)C` (stereo not given in full), the Potency entry in assay [1], in assay [2], in assay [6] and in assay [4] was “inactive” each time. Moreover, the activity change, negative = inhibition in assay [3] was 9.65% (inactive). For the same compound, the figures for the max response in assay [3] (setting [7]) and in assay [3] (setting [8]) were 12.5% and 29%, respectively.

In the case of `COc1ccc(-c2c(O)c3c(OC)c4c(cc3oc2=O)OC(C)(C)C=C4)cc1`, the Potency in assay [1] is 6.31 µM (active). Moreover, the Potency result in assay [5], in assay [2], in assay [6] and in assay [4] was “inactive” throughout. Besides, the activity change, negative = inhibition in assay [3] was -13.4% (inactive). In addition, the max response in assay [3] (setting [7]) is -5.03%; in assay [3] (setting [8]), -5.79%.

With `CC1O[C@@H](O[C@H]2C(Oc3cc(O)c4c(c3)OC(c3ccc(O)cc3)CC4=O)OC(CO)C(O)C2O)C(O)C(O)C1O` (stereo not given in full), the Potency result in assay [1], in assay [2] and in assay [4] was “inactive” throughout. Moreover, in assay [3], the activity change, negative = inhibition is 6.1% (inactive). The max response is 13% in assay [3] (setting [7]) and 21.6% in assay [3] (setting [8]).

`CC1(C)CC2/C(CO)=C/C=C/[C@](C)(O)CC[C@]21O` (stereo not given in full): in assay [1], the Potency is 15.8 µM (active). Also, the Potency result in assay [5], in assay [2], in assay [6] and in assay [4] was “inactive” throughout. Besides, the activity change, negative = inhibition in assay [3] was 4.24% (inactive). The max response in assay [3] (setting [7]) stood at 22.8%; in assay [3] (setting [8]), 29.9%.

With `CCOC(=O)CCC(=O)O[C@H]1C(O[C@@H]2C(C)[C@H](O[C@H]3C[C@@](C)(OC)C(O)C(C)O3)C(C)C(=O)OC(CC)[C@@](C)(O)C(O)[C@H](C)C(=O)C(C)C[C@]2(C)O)OC(C)CC1N(C)C` (stereo not given in full), the Potency in assay [1] is 20 µM (active). For the same compound, the Potency result in assay [5], in assay [2], in assay [6] and in assay [4] was “inactive” each time. Besides, in assay [3], the activity change, negative = inhibition was -0.5% (inactive). The max response in assay [3] (setting [7]) was 3.86%; in assay [3] (setting [8]), 3.45%.

As for `COc1cc2c(cc1O)C(Cc1ccc(O)cc1)[N+](C)(C)CC2` (stereo not given), the Potency entry in assay [1], in assay [2] and in assay [4] was “inactive” throughout. For the same compound, in assay [3], the activity change, negative = inhibition was 12.6% (inactive). The max response in assay [3] (setting [7]) was 6.75%; in assay [3] (setting [8]) it was 22.8%.

Consider `Nc1nc2[nH]c(=O)c(=O)[nH]c2c(=O)[nH]1`, for which the Potency entry in assay [1], in assay [2] and in assay [4] was “inactive” in each case. The activity change, negative = inhibition in assay [3] is 4.12% (inactive). Also, the max response in assay [3] (setting [7]) was 1.82%; in assay [3] (setting [8]) it was 6.32%.

On to `CC(=O)OC1CC2C(C)(C)C(O)CC(O)[C@@]2(C)C2CC[C@@]3(C)C(=CC(=O)OC3c3ccoc3)[C@]12C` (stereo not given in full), for which the Potency in assay [1] was 3.98 µM (active). Also, the Potency entry in assay [5], in assay [2], in assay [6] and in assay [4] was “inactive” each time. The activity change, negative = inhibition in assay [3] is 0.404% (inactive). The figures for the max response in assay [3] (setting [7]) and in assay [3] (setting [8]) were -0.781% and 3.91%, respectively.

Regarding `Nc1ncnc2[nH]c(=O)[nH]c12`, the Potency result in assay [1], in assay [2] and in assay [4] was “inactive” throughout. Besides, the activity change, negative = inhibition in assay [3] was 4.6% (inactive). The max response in assay [3] (setting [7]) was 1.75%; in assay [3] (setting [8]), 6.43%.

As to `COC(=O)/C(C)=C/CC12OC(C)(C)C3CC(C=C4C(=O)c5cc6c(c(CCC(C)(C)Cl)c5OC431)OC1(C)CCC(=C(C)C)C6C1)C2=O` (stereo not given), the Potency result in assay [1], in assay [2], in assay [6] and in assay [4] was “inactive” in each case. In assay [3], the activity change, negative = inhibition is 14.1% (inactive). The results for the max response in assay [3] (setting [7]) and in assay [3] (setting [8]) were 7.63% and 20.5%, respectively.

As for `O=C/C=C/c1ccc(O)cc1`, the Potency result in assay [1], in assay [2], in assay [6] and in assay [4] was “inactive” throughout. The activity change, negative = inhibition in assay [3] was 4.82% (inactive). For the same compound, the figures for the max response in assay [3] (setting [7]) and in assay [3] (setting [8]) were 10.7% and 16.6%, respectively.

For the compound `O=c1[nH]cnc2c1nc(Cl)n2C1OC(CO)C(O)C1O` (stereo not given), the Potency entry in assay [1], in assay [2], in assay [6] and in assay [4] was “inactive” each time. For the same compound, the activity change, negative = inhibition in assay [3] was 3.67% (inactive). For the same compound, the max response in assay [3] (setting [7]) turned out to be 5.38%; in assay [3] (setting [8]), 10.4%.

On to `CCOC(=O)CCCCCCCCCCCCC1C=CCC1` (stereo not given), for which the Potency entry in assay [1], in assay [2], in assay [6] and in assay [4] was “inactive” each time. Further, in assay [3], the activity change, negative = inhibition is 1.66% (inactive). Further, the values for the max response in assay [3] (setting [7]) and in assay [3] (setting [8]) were 9.42% and 10.7%, respectively.

For `Nc1nc2c([nH]c(=S)n2C2OC(CO)C(O)C2O)c(=O)[nH]1` (stereo not given), the Potency result in assay [1], in assay [2], in assay [6] and in assay [4] was “inactive” in each case. The activity change, negative = inhibition in assay [3] was 2.15% (inactive). The max response in assay [3] (setting [7]) is 0.955%; in assay [3] (setting [8]), 15.7%.

On to `Nc1ncnc2c1nc(Br)n2C1CC(O)C(CO)O1` (stereo not given), for which the Potency entry in assay [1], in assay [2], in assay [6] and in assay [4] was “inactive” in each case. The activity change, negative = inhibition in assay [3] is 2.34% (inactive). Also, the results for the max response in assay [3] (setting [7]) and in assay [3] (setting [8]) were 9.06% and 11.8%, respectively.
